Structures can show the parent of a compound that is named as a salt. ± gives the standard deviation of the averaged measurements.
Key:
Assay in all cases: growth (OD600 after 10 h); higher = more growth (less inhibition)
[1] = system: E. coli TESEC Alr+ wild-type control; conditions: compound 0.1 mM; raw OD600 reference: median of DMSO wells 0.241, cell-free background 0.041
Protocol: (§1)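 TESEC Mtb Alr E. coli, or the Alr+ wild-type control, in 384-well plates with Prestwick library compounds at 0.1 mM and 1% DMSO, across arabinose induction levels of 1E3 to 1E7 nM. Growth is read as OD600 after 10 h at 37 °C in triplicate biological replicates.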

E. coli TESEC Mtb Alr [2] = conditions: compound 0.1 mM
Protocol: as §1

E. coli TESEC Mtb Asd = conditions: compound 0.1 mM
Protocol: (§2)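 TESEC E. coli strains in which the native enzyme is deleted and replaced by arabinose-inducible Mtb Asd, DapB, CysH or TrpD, each grown in its selective medium. Strains were screened against the Prestwick library at 0.1 mM and 1% DMSO in 384-well format at low and high arabinose induction. Growth is read as OD600 after 10 h in triplicate.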

E. coli TESEC Mtb DapB = conditions: compound 0.1 mM
Protocol: as §2

[3] = system: E. coli TESEC Alr+ wild-type control; conditions: compound 0.1 mM; raw OD600 reference: median of DMSO wells 0.49, cell-free background 0.052
Protocol: (§3)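 TESEC Mtb Alr E. coli (ΔaraC ΔtolC ΔentC Δalr ΔdadX, arabinose-inducible Mtb Alr) or the Alr+ wild-type control strain, grown in defined M9-fructose medium without D-alanine in 96-well plates with Prestwick library compounds at 0.1 mM and 1% DMSO. Low Alr induction is 0.1 µM arabinose and high induction is 10 mM arabinose.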

E. coli TESEC Mtb Alr [4] = conditions: compound 0.1 mM; remark: listed apart in the source
Protocol: as §3

[5] = arabinose 1000 nM, raw OD600 reference: median of DMSO wells 0.294, cell-free background 0.041
[6] = arabinose 10000 nM, raw OD600 reference: median of DMSO wells 0.264, cell-free background 0.041
[7] = arabinose 100000 nM, raw OD600 reference: median of DMSO wells 0.201, cell-free background 0.041
[8] = arabinose 1000000 nM, raw OD600 reference: median of DMSO wells 0.193, cell-free background 0.041
[9] = arabinose 10000000 nM, raw OD600 reference: median of DMSO wells 0.146, cell-free background 0.041
[10] = arabinose induction (level): High, raw OD600 reference: median of DMSO wells 0.331, cell-free background 0.041
[11] = arabinose induction (level): Low, raw OD600 reference: median of DMSO wells 0.417, cell-free background 0.041
[12] = arabinose induction (level): High, raw OD600 reference: median of DMSO wells […], cell-free background 0.041
[13] = arabinose induction (level): Low, raw OD600 reference: median of DMSO wells 0.227, cell-free background 0.041
[14] = arabinose 100 nM, raw OD600 reference: median of DMSO wells 0.413, cell-free background 0.052
[15] = arabinose 10000000 nM, raw OD600 reference: median of DMSO wells […], cell-free background 0.052

Structure (SMILES) | growth [1] | growth (E. coli TESEC Mtb Alr [2]; [5]) | growth (E. coli TESEC Mtb Alr [2]; [6]) | growth (E. coli TESEC Mtb Alr [2]; [7]) | growth (E. coli TESEC Mtb Alr [2]; [8]) | growth (E. coli TESEC Mtb Alr [2]; [9]) | growth (E. coli TESEC Mtb Asd; [10]) | growth (E. coli TESEC Mtb Asd; [11]) | growth (E. coli TESEC Mtb DapB; [12]) | growth (E. coli TESEC Mtb DapB; [13]) | growth [3] | growth (E. coli TESEC Mtb Alr [4]; [14]) | growth (E. coli TESEC Mtb Alr [4]; [15])
CCCc1nc2c(C)cc(-c3nc4ccccc4n3C)cc2n1Cc1ccc(-c2ccccc2C(=O)O)cc1 [Telmisartan] | 0.208 ± 0.0078 | 0.271 ± 0.02 | 0.291 ± 0.011 | 0.19 ± 0.016 | 0.228 ± 0.0023 | 0.156 ± 0.0075 | 0.2439 ± 0.00056 | 0.41 ± 0.024 | 0.273 ± 0.0084 | 0.307 ± 0.039 | 0.505 ± 0.043 | 0.283 ± 0.052 | 0.337 ± 0.018
OCCN1CCN(CC/C=C2/c3ccccc3Sc3ccc(Cl)cc32)CC1 [Zuclopenthixol dihydrochloride] | 0.0505 ± 0.0052 | 0.257 ± 0.0079 | 0.176 ± 0.005 | 0.1981 ± 0.0017 | 0.0779 ± 0.0011 | 0.14 ± 0.0078 | 0.205 ± 0.043 | 0.215 ± 0.011 | 0.179 ± 0.029 | 0.186 ± 0.038 | 0.049 ± 0.0005 | 0.156 ± 0.19 | 0.0523 ± 0.0015
CC[N+](C)(CC)CCC[n+]1c(-c2ccccc2)c2cc(N)ccc2c2ccc(N)cc21 [Propidium iodide] | 0.0949 ± 0.011 | 0.135 ± 0.023 | 0.116 ± 0.028 | 0.15 ± 0.02 | 0.0816 ± 0.0028 | 0.0888 ± 0.012 | 0.0925 ± 0.0048 | 0.0953 ± 0.0048 | 0.137 ± 0.027 | 0.111 ± 0.021 | 0.0675 ± 0.0008 | 0.221 ± 0.13 | 0.0665 ± 0.0008
O=C(O)Cc1cc(I)c(Oc2ccc(O)c(I)c2)c(I)c1 [Tiratricol, 3,3',5-triiodothyroacetic acid] | 0.0409 ± 0.00083 | 0.0428 ± 0.0019 | 0.04123 ± 0.00021 | 0.0442 ± 0.0023 | 0.0408 ± 0.00017 | 0.0558 ± 0.002 | 0.057 ± 0.0056 | 0.06 ± 0.0072 | 0.0676 ± 0.0044 | 0.108 ± 0.09 | 0.0593 ± 0.0022 | 0.167 ± 0.087 | 0.05437 ± 0.00015
CN[C@@H]1[C@H](O)[C@H](NC)[C@H]2O[C@@]3(O)C(=O)C[C@@H](C)O[C@H]3O[C@@H]2[C@H]1O [Spectinomycin dihydrochloride] | 0.0517 ± 0.00091 | 0.0841 ± 0.0062 | 0.0632 ± 0.0013 | 0.075 ± 0.0085 | 0.0512 ± 0.00079 | 0.05437 ± 0.00031 | 0.0788 ± 0.0045 | 0.0788 ± 0.0017 | 0.0987 ± 0.0037 | 0.104 ± 0.013 | 0.228 ± 0.023 | 0.308 ± 0.021 | 0.0979 ± 0.014
Nc1ccn([C@@H]2CS[C@H](CO)O2)c(=O)n1 [Lamivudine] | 0.239 ± 0.0031 | 0.292 ± 0.011 | 0.262 ± 0.0097 | 0.211 ± 0.037 | 0.209 ± 0.0042 | 0.144 ± 0.0079 | 0.353 ± 0.0047 | 0.425 ± 0.021 | 0.18 ± 0.013 | 0.207 ± 0.016 | 0.563 ± 0.13 | 0.407 ± 0.0069 | 0.357 ± 0.0056
CCN(CC)CCc1nc(-c2ccccc2)no1 [Oxalamine citrate salt] | 0.23 ± 0.012 | 0.273 ± 0.021 | 0.27 ± 0.0036 | 0.187 ± 0.0043 | 0.187 ± 0.0094 | 0.135 ± 0.0019 | 0.307 ± 0.045 | 0.332 ± 0.031 | 0.186 ± 0.0074 | 0.216 ± 0.013 | 0.537 ± 0.036 | 0.406 ± 0.011 | 0.343 ± 0.015
CN1CCN2c3ncccc3Cc3ccccc3C2C1 (stereo not drawn) [Mirtazapine] | 0.217 ± 0.0068 | 0.281 ± 0.0088 | 0.2774 ± 0.0027 | 0.225 ± 0.025 | 0.182 ± 0.021 | 0.162 ± 0.0043 | 0.261 ± 0.11 | 0.29 ± 0.013 | 0.212 ± 0.0063 | 0.249 ± 0.019 | 0.468 ± 0.035 | 0.414 ± 0.014 | 0.336 ± 0.014
NCc1ccccc1CC(=O)N[C@@H]1C(=O)N2C(C(=O)O)=C(CSc3nnnn3CC(=O)O)CS[C@H]12 [Ceforanide] | 0.3 ± 0.0032 | 0.324 ± 0.0083 | 0.167 ± 0.0036 | 0.238 ± 0.016 | 0.161 ± 0.0024 | 0.206 ± 0.0071 | 0.244 ± 0.01 | 0.315 ± 0.033 | 0.182 ± 0.012 | 0.242 ± 0.012 | 0.501 ± 0.055 | 0.108 ± 0.033 | 0.303 ± 0.024
COc1ccc2cc([C@H](C)C(=O)O)ccc2c1 [Naproxen] | 0.26 ± 0.0081 | 0.265 ± 0.029 | 0.249 ± 0.014 | 0.187 ± 0.012 | 0.168 ± 0.0019 | 0.132 ± 0.0043 | 0.247 ± 0.028 | 0.426 ± 0.063 | 0.18 ± 0.062 | 0.217 ± 0.027 | 0.5599 ± 0.0025 | 0.42 ± 0.0057 | 0.293 ± 0.019
NC(=O)OCC(COC(N)=O)c1ccccc1 [Felbamate] | 0.24 ± 0.0061 | 0.288 ± 0.0029 | 0.26 ± 0.0095 | 0.201 ± 0.023 | 0.204 ± 0.0095 | 0.137 ± 0.0061 | 0.423 ± 0.044 | 0.316 ± 0.031 | 0.224 ± 0.0049 | 0.212 ± 0.0076 | 0.608 ± 0.097 | 0.405 ± 0.011 | 0.369 ± 0.025

Source: the supplement of paper PMC9262897, “Low-cost anti-mycobacterial drug discovery using engineered E. coli” (Nature Communications, 2022)
